# Source: PubChem BioAssay (EPA / NIEHS)
# Records with an inconclusive call do not appear. Activity calls are given as the source filed them. The calls were made as follows: active = hit-call score of the fitted dose curve at least 0.9, where 1 is the maximum; inconclusive = response in the unintended direction; inactive = score below 0.9.
# What was measured:
# [1] = target: rabbit Imidazoline 2 Central (I2C), CKB (gene 100009085) (UniProt P00567); assay: NVS_ENZ_rabI2C: NovaScreen (NVS) Enzymatic Assay for rabbit Imidazoline 2 Central (I2C) (AID 2283228)
# rabbit Imidazoline 2 Central (I2C), CKB (gene 100009085), sequence (P00567 whole entry, looked up): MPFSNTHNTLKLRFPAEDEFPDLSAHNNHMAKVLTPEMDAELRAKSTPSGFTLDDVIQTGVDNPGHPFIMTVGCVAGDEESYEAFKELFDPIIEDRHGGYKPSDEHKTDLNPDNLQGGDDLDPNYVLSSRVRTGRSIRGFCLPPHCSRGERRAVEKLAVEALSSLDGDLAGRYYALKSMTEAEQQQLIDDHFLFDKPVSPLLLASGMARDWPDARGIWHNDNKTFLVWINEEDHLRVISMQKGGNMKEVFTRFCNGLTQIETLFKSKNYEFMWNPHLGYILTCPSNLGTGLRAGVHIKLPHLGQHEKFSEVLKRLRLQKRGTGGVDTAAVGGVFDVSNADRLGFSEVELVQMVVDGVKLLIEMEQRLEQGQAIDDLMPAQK
# Summary of the method: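 Rabbit brain membranes, cell-free; readout by filter-based scintillation counting 1.5 hours after dosing, loss of signal vs DMSO. Initial duplicate test at 25 uM, then concentration-response with 50 uM top concentration.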
# [2] = target: human Vascular Endothelial Growth Factor Receptor 2 (VEGFR2), KDR (gene 3791) (UniProt P35968); assay: NVS_ENZ_hVEGFR2: NovaScreen (NVS) Enzymatic Assay for human Vascular Endothelial Growth Factor Receptor 2 (VEGFR2) (AID 2283230)
# human Vascular Endothelial Growth Factor Receptor 2 (VEGFR2), KDR (gene 3791), sequence (P35968 whole entry, looked up): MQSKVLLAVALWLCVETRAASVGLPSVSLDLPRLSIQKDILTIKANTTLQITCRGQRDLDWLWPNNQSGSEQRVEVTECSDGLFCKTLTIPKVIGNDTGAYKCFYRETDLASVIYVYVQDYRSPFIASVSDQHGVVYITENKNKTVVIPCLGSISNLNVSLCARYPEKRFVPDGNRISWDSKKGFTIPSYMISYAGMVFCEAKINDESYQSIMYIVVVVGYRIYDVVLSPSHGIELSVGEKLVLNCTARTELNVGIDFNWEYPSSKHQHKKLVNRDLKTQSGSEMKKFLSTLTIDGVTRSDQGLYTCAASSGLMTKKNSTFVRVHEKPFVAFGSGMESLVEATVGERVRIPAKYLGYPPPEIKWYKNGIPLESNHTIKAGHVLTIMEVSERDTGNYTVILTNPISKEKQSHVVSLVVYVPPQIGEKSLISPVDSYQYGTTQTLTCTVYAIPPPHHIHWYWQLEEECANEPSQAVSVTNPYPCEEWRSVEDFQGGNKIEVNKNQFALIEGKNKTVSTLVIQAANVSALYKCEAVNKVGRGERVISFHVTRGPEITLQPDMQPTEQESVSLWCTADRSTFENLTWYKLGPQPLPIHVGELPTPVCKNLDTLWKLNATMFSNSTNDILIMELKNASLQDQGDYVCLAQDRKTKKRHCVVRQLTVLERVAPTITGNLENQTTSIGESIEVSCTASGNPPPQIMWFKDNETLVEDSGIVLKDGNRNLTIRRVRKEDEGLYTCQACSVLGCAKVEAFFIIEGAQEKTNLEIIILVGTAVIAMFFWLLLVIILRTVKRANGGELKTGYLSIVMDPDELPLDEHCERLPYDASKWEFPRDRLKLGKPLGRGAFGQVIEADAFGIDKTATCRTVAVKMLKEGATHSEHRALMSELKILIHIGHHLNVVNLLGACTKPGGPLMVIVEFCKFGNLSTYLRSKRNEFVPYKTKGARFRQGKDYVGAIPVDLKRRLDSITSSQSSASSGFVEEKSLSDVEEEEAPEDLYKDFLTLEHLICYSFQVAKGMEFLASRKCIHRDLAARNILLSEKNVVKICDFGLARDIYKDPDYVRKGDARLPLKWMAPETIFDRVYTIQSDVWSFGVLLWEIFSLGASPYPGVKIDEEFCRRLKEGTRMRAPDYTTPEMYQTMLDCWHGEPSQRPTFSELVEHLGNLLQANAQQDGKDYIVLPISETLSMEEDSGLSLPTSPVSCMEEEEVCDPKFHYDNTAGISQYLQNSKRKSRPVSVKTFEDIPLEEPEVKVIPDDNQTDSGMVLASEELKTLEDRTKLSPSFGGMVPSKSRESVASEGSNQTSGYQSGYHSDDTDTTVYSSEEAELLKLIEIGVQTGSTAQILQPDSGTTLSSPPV
# Summary of the method: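 Cell-free recombinant VEGFR2 kinase, fluorescent substrate with electrophoretic mobility-shift separation; read 1 h after dosing. Screened at 25 uM in duplicate, hits to concentration-response up to 50 uM; loss-of-signal versus DMSO.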
# [3] = target: sheep Cyclooxygenase-1 (Cox1), PTGS1 (gene 443551) (UniProt P05979); assay: NVS_ENZ_oCOX1: NovaScreen (NVS) Enzymatic Assay for sheep Cyclooxygenase-1 (Cox1) (AID 2283239);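 also: actives reduce cyclooxygenase activity so potencies are for inhibitors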
# sheep Cyclooxygenase-1 (Cox1), PTGS1 (gene 443551), sequence (P05979 whole entry, looked up): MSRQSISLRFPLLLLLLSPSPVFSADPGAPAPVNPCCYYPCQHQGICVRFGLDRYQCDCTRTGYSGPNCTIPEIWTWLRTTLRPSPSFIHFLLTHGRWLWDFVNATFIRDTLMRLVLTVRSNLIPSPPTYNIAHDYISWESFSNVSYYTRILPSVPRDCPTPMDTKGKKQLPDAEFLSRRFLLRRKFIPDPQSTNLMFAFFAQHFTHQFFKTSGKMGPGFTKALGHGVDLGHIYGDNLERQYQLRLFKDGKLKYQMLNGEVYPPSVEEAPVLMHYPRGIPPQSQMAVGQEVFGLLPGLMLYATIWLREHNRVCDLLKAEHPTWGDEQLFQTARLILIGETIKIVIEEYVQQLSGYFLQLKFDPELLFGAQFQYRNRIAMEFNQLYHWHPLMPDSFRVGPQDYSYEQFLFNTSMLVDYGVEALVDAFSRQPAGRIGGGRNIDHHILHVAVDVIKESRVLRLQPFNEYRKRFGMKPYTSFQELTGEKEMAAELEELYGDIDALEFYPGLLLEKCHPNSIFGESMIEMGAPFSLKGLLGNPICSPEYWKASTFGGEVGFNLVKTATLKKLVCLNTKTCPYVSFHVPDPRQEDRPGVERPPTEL
# Summary of the method: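 Cell-free colorimetric assay of enzyme activity in a native extract of ovine seminal vesicles. Absorbance was read 0.66 hour after compound addition. Loss of signal relative to the DMSO negative control was scored, with actives from the 25 uM duplicate primary screen retested in concentration series.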
# [4] = tested on: guinea pig Muscarinic, Peripheral (Mperiperal) Receptor, Non-selective Binding, gene 100379235; assay: NVS_GPCR_gMPeripheral_NonSelective: NovaScreen (NVS) G Protein-Coupled Receptor Assay for guinea pig Muscarinic, Peripheral (Mperiperal) Receptor, Non-selective Binding (AID 2283250)
# Summary of the method: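 Guinea pig bladder membranes, radioligand binding read 1 h after dosing by filter scintillation counting; loss of signal vs DMSO. Primary duplicate screen at 25 uM, then concentration-response up to 50 uM.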
# [5] = target: guinea pig Opioid, Kappa 1 Receptor (OpiateK), OPRK1 (gene 100135587) (UniProt P41144); assay: NVS_GPCR_gOpiateK: NovaScreen (NVS) G Protein-Coupled Receptor Assay for guinea pig Opioid, Kappa 1 Receptor (OpiateK) (AID 2283252);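 also: radioligand displacement from kappa opioid receptor in guinea pig cerebellar membranes; active means reduced radioligand binding relative to DMSO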
# Summary of the method: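 Signal is scintillation counts of filter-trapped radioligand bound to guinea pig cerebellar membrane receptor, measured 2 hours post-dosing. Activity is loss of binding versus DMSO, first at 25 uM in duplicate, then as concentration series for actives.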
# [6] = target: human Serotonin, 5-Hydroxytryptamine Receptor 5A (5HT5A), HTR5A (gene 3361) (UniProt P47898); assay: NVS_GPCR_h5HT5A: NovaScreen (NVS) G Protein-Coupled Receptor Assay for human Serotonin, 5-Hydroxytryptamine Receptor 5A (5HT5A) (AID 2283251)
# Summary of the method: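 Cell-free radioligand displacement binding on HEK293-derived membrane protein, 1 h incubation, filter-based scintillation counting. Primary screen in duplicate at 25 uM, actives followed in concentration series; loss of signal fitted versus DMSO.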
# [7] = target: rat Catechol-O-Methyl Transferase (COMT), Comt (gene 24267) (UniProt P22734); assay: NVS_ENZ_rCOMT: NovaScreen (NVS) Enzymatic Assay for rat Catechol-O-Methyl Transferase (COMT) (AID 2283235)
# Summary of the method: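 Cell-free enzyme activity with protein extracted from rat dorsal striatum, measured by HPLC with absorbance detection. Compounds screened at 25 uM in duplicate; actives then run in concentration-response up to 50 uM, loss of signal versus DMSO.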
# [8] = target: rat Constitutive Nitric Oxide Synthase (CNOS), Nos1 (gene 24598) (UniProt P29476); assay: NVS_ENZ_rCNOS: NovaScreen (NVS) Enzymatic Assay for rat Constitutive Nitric Oxide Synthase (CNOS) (AID 2283236)
# rat Constitutive Nitric Oxide Synthase (CNOS), Nos1 (gene 24598), sequence (P29476 whole entry, looked up): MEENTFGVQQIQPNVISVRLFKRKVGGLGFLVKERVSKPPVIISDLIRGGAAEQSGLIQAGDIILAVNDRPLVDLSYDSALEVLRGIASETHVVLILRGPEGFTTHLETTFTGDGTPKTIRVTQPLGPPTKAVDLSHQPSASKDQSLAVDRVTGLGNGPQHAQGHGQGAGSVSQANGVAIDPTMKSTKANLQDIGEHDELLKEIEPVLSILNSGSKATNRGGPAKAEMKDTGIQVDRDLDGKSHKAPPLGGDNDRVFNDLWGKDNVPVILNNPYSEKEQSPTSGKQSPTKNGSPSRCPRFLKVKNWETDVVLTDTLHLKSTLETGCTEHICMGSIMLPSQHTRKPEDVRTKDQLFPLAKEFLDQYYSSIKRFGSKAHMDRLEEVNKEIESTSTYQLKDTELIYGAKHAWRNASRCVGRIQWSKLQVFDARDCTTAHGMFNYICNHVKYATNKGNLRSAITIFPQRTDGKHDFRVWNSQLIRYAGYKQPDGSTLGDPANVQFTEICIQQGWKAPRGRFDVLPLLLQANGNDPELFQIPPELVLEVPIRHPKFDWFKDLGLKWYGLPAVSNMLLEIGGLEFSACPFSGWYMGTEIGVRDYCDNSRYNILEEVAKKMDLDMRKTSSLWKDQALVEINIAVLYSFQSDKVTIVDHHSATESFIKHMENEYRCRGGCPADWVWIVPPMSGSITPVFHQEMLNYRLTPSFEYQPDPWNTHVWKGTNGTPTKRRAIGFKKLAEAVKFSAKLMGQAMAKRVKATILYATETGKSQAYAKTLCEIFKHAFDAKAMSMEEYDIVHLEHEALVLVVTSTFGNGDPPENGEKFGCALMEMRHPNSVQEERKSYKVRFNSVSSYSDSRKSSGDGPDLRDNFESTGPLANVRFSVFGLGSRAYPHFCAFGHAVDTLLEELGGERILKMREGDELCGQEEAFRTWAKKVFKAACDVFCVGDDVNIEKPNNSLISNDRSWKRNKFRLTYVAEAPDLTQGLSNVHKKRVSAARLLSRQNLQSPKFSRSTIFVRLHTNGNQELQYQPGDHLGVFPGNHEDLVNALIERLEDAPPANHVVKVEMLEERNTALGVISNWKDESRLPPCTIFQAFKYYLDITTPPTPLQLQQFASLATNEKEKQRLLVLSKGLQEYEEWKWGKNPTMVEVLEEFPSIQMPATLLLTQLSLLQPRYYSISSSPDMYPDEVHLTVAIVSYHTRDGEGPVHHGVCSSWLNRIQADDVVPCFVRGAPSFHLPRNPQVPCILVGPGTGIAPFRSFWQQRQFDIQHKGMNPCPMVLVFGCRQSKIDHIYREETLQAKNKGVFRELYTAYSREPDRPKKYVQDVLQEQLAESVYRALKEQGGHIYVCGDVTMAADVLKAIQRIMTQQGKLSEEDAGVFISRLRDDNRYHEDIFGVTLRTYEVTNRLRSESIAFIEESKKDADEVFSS
# Summary of the method: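 Enzyme activity in rat brain membrane preparation, read 1 h after dosing by filter-based radiometric scintillation counting. Primary screen in duplicate at 25 uM; actives (e.g., ≥30% inhibition) then run in concentration-response up to 50 uM.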
# [9] = target: Adenosine receptor A1 (Bos taurus) (UniProt P28190); assay: NVS_GPCR_bAdoR_NonSelective: NovaScreen (NVS) G Protein-Coupled Receptor Assay for bovine Adenosine Receptor (AdoR), Non-selective Binding (AID 2283244)
# Adenosine receptor A1 (Bos taurus), sequence (P28190 whole entry, looked up): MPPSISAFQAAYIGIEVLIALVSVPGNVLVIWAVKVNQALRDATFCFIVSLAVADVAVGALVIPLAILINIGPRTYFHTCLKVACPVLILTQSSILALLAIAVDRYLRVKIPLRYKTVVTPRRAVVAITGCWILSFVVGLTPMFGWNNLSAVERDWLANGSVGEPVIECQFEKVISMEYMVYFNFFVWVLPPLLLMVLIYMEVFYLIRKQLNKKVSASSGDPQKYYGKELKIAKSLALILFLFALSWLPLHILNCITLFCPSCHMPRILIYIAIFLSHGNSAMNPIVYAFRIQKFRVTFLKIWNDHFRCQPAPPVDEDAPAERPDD
# Summary of the method: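 Bovine striatal membranes, radioligand displacement binding, 1 h after dosing, filter-based scintillation counting. Screened in duplicate at 25 uM, then concentration-response up to 50 uM; loss of specific binding relative to DMSO.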
# [10] = target: human Adenosine A1 Receptor (AdoRA1), ADORA1 (gene 134) (UniProt P30542); assay: NVS_GPCR_hAdoRA1: NovaScreen (NVS) G Protein-Coupled Receptor Assay for human Adenosine A1 Receptor (AdoRA1) (AID 2283254)
# Summary of the method: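 Radioligand competition binding on human cortical membranes, 1 h after compound addition; bound radioactivity read by filtration and scintillation counting. Loss of signal versus DMSO baseline scored as displacement; primary screen duplicate at 25 uM, actives retested in concentration series.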
# [11] = target: human Vascular Endothelial Growth Factor Receptor 1 (VEGFR1), FLT1 (gene 2321) (UniProt P17948); assay: NVS_ENZ_hVEGFR1: NovaScreen (NVS) Enzymatic Assay for human Vascular Endothelial Growth Factor Receptor 1 (VEGFR1) (AID 2283226)
# Summary of the method: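 Cell-free assay of recombinant human VEGFR1 kinase with substrate, measured 1 h after dosing; fluorescence with electrophoretic mobility-shift separation of substrate and product, referenced to DMSO; primary screen at 25 uM in duplicate, actives then run in concentration series.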
# [12] = target: bovine Dopamine Receptor (DR), Non-selective Binding, DRD1 (gene 281125) (UniProt Q95136); assay: NVS_GPCR_bDR_NonSelective: NovaScreen (NVS) G Protein-Coupled Receptor Assay for bovine Dopamine Receptor (DR), Non-selective Binding (AID 2283241)
# bovine Dopamine Receptor (DR), Non-selective Binding, DRD1 (gene 281125), sequence (Q95136 whole entry, looked up): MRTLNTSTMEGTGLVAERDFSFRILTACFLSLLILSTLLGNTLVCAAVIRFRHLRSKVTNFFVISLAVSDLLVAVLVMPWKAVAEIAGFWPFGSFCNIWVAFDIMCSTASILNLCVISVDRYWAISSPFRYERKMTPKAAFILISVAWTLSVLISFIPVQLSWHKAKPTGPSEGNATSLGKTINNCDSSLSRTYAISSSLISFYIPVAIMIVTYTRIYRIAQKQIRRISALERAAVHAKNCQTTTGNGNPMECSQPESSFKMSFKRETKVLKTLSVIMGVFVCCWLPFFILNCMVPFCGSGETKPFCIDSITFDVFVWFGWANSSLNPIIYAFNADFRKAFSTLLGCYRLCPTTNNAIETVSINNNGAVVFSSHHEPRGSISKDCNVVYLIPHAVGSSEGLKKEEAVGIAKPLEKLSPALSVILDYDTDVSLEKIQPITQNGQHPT
# Summary of the method: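 Bovine striatal membranes; radioligand displacement read by filtration and scintillation counting 1 h after dosing, loss of signal vs DMSO. Screened in duplicate at 25 uM, then concentration-response for hits.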
# [13] = target: human Serotonin, 5-Hydroxytryptamine Receptor 2A (5HT2A), HTR2A (gene 3356) (UniProt P28223); assay: NVS_GPCR_h5HT2A: NovaScreen (NVS) G Protein-Coupled Receptor Assay for human Serotonin, 5-Hydroxytryptamine Receptor 2A (5HT2A) (AID 2283249)
# Summary of the method: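 Human cortex membranes, cell-free radioligand binding; filter-based scintillation read 1.5 h after dosing. Duplicate screen at 25 uM first; displacement of specific binding (loss of signal) versus DMSO.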
# [14] = tested on: bovine Histamine 1 Receptor (H1), gene 281231; assay: NVS_GPCR_bH1: NovaScreen (NVS) G Protein-Coupled Receptor Assay for bovine Histamine 1 Receptor (H1) (AID 2283246)
# Summary of the method: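 Radioligand displacement on bovine cerebellar membranes, 1 h after dosing, filter-based scintillation read-out; loss of signal vs DMSO. Duplicate single-concentration screen at 25 uM, then concentration-response up to 50 uM for hits.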
# [15] = target: human Serotonin, 5-Hydroxytryptamine Receptor 6 (5HT6), HTR6 (gene 3362) (UniProt P50406); assay: NVS_GPCR_h5HT6: NovaScreen (NVS) G Protein-Coupled Receptor Assay for human Serotonin, 5-Hydroxytryptamine Receptor 6 (5HT6) (AID 2283253)
# human Serotonin, 5-Hydroxytryptamine Receptor 6 (5HT6), HTR6 (gene 3362), sequence (P50406 whole entry, looked up): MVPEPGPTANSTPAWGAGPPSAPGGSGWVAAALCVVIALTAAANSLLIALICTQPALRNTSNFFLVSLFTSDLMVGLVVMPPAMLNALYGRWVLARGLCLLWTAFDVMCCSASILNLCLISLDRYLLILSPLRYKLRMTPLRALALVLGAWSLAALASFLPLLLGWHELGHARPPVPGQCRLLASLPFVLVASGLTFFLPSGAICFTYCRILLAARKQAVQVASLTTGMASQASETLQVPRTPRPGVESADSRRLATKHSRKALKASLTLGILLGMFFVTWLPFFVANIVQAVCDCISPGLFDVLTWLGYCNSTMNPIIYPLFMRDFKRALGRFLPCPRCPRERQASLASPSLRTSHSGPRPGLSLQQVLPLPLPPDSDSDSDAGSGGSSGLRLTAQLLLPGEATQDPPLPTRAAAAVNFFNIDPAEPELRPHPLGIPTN
# Summary of the method: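 Radioligand binding to 5HT6 in HEK293-derived membranes, cell-free, 1 h after dosing; bound ligand measured by filter-based scintillation counting. Primary screen in duplicate at 25 uM; actives retested in concentration series.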
smiles,measurement,setting,value
CCCCCCCCCC[N+](C)(C)[O-],AC50,[1],8.08 µM (active)
NC(=Nc1ccccc1)Nc1ccccc1,outcome,[1],inactive
same,outcome,[2],inactive
same,outcome,[3],inactive
same,outcome,[4],inactive
same,AC50,[5],25 µM (active)
CCc1nc(N)nc(N)c1-c1ccc(Cl)cc1,AC50,[1],2.83 µM (active)
same,outcome,[4],inactive
same,outcome,[6],inactive
COC(=O)[C@H]1[C@H]2C[C@@H]3c4[nH]c5cc(OC)ccc5c4CCN3C[C@H]2C[C@@H](OC(=O)c2cc(OC)c(OC)c(OC)c2)[C@@H]1OC,outcome,[1],inactive
same,AC50,[3],19.5 µM (active)
O=C1c2c(O)cccc2Cc2cccc(O)c21,AC50,[7],12.1 µM (active)
same,AC50,[8],5.47 µM (active)
same,AC50,[3],3.2 µM (active)
CC(=O)S[C@H](C(=O)N[C@H]1Cc2ccccc2[C@H]2CCC[C@@H](C(=O)O)N2C1=O)C(C)C,outcome,[8],inactive
same,outcome,[3],inactive
Nc1nc(Cl)nc2c1ncn2[C@H]1C[C@H](O)[C@@H](CO)O1,AC50,[2],4.88 µM (active)
same,AC50,[9],10.6 µM (active)
same,AC50,[10],8.99 µM (active)
CN(C)C(=O)NC1(c2ccccc2)CCN(CC[C@@]2(c3ccc(F)c(F)c3)CN(C(=O)c3ccccc3)CCO2)CC1,outcome,[11],inactive
same,outcome,[1],inactive
same,outcome,[2],inactive
same,AC50,[12],6.51 µM (active)
same,outcome,[9],inactive
same,AC50,[13],13.1 µM (active)
same,outcome,[4],inactive
same,AC50,[5],3.94 µM (active)
COc1ccc(OC(F)(F)F)cc1CN[C@H]1CCCN[C@H]1c1ccccc1,outcome,[11],inactive
same,AC50,[1],15 µM (active)
same,outcome,[2],inactive
same,AC50,[3],11.6 µM (active)
same,AC50,[12],8.68 µM (active)
same,AC50,[14],7.82 µM (active)
same,AC50,[4],25 µM (active)
same,outcome,[6],inactive
same,AC50,[5],25 µM (active)
same,AC50,[15],9.71 µM (active)
CCC(C)N(C)C(=O)c1cc2ccccc2c(-c2ccccc2Cl)n1 (stereo not given),outcome,[8],inactive
O=C(N[C@@H](c1ccccc1)[C@@H]1CCCCN1)c1cccc(C(F)(F)F)c1Cl,AC50,[12],25 µM (active)
O=C(O)CN(CC(=O)O)CC(=O)O,outcome,[9],inactive
Cc1cc(SC2=C(O)C[C@@](CCc3ccc(N)cc3)(C(C)C)OC2=O)c(C(C)(C)C)cc1CO,outcome,[9],inactive
CN(C)CCCN1c2ccccc2Sc2ccc(Cl)cc21,outcome,[14],inactive
CO[C@@H]1COCC[C@@H]1N[C@@H]1CC[C@@](C(=O)N2CCc3ncc(C(F)(F)F)cc3C2)(C(C)C)C1,outcome,[14],inactive
CSc1ccc(Oc2ccc(S(N)(=O)=O)cc2CN(C)C)cc1C,AC50,[15],2.79 µM (active)
CC1(C)C(=O)NC(=O)N1CO,outcome,[15],inactive
